This is a sample that favours compounds with a hit; in the whole collection about 21% have one here.
Pf growth 96h = Primary qHTS for delayed death inhibitors of the malarial parasite plastid, 96 hour incubation. Potency, µM (top dose mostly 28.7 µM), hits mostly inhibitors. hit rate 6.9% among 320,000. P. falciparum luciferase reporter growth, 96 h
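Infected RBCs, 2% Hct / 0.05% parasitemia final; luciferase-reporter P. falciparum; cpd 96 h, 37 C, 5% CO2; luciferase detection reagent; luminescence.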
NS1 function inh = qHTS Assay for Inhibitors of Influenza NS1 Protein Function; Potency, µM (titrated, usually from 46.1 µM); hit rate 0.4% among 270,000; AID 2326, 2010; calls by dose curve; further: actives are rising curves; nearly all actives have a fitted effect of over 50% in size
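Growth recovery, yeast-based: influenza A NS1 expressed in S. cerevisiae causes slow growth, and suppressors are detected by OD600. The parent strain without NS1 is used as positive control.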
Cycloheximide cs = Cycloheximide Counterscreen for Small Molecule Inhibitors of Shiga Toxin; cell reporter, cycloheximide protein synthesis inhibition counterscreen; max response, %; hit rate 12% among 300,000; in the data active means max response mostly above about 13%, no sharp cut-off; inactive means mostly below about 14%; further: read at 38.3 µM for the half of the compounds with a filed dose
Shiga toxin inh = A qHTS for Small Molecule Inhibitors of Shiga Toxin | hit rate 9.2% among 290,000 | Vero cells, Shiga toxin protein synthesis inhibition reporter | inhibition, % at 38.7 µM; in the data active means inhibition mostly above about 28%, no sharp cut-off; inactive means mostly below about 43%
Pf growth 48h = Primary qHTS for delayed death inhibitors of the malarial parasite plastid, 48 hour incubation; P. falciparum luciferase growth in erythrocytes, 48 h; Potency, µM (titrated, usually from 28.7 µM), hits mostly inhibitors; hit rate 5.9% among 310,000; AID 504832, 2011
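Here the parasites carry a stable luciferase gene and grow inside erythrocytes in Albumax-based RPMI medium with compound for one erythrocytic cycle. Activity is scored as loss of luminescent signal.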
Each line names hits and unclear results; the compound was inactive in the other large screens. Unless noted, the call rests on the fitted dose curve; in most records, active means well fitted inhibition curve with a large enough effect; inconclusive means small, poorly fitted or top-dose-only effect, or another doubt; inactive means no such curve, though single readings can be large or run the other way.

CCOc1cc(C)c(C(C)C)cc1S(=O)(=O)N1CC(C)OC(C)C1 (configuration not stated)	Pf growth 48h 13µM (no result: Pf growth 96h)
COCCCNC(=O)CCCn1c(=O)c2ccccc2n(Cc2cccc([N+](=O)[O-])c2)c1=O	Pf growth 96h inconclusive (no result: NS1 function inh)
Cc1cc(Cl)ccc1OCC(=O)Nc1cccnc1	Cycloheximide cs 38, Shiga toxin inh 61
O=C(CCSc1nccn1Cc1ccccc1)N1CCOCC1	Cycloheximide cs 19, Shiga toxin inh active
Cc1cc(C)c(NC(=S)N(CCN2CCCCC2)Cc2ccco2)c(C)c1	Pf growth 96h inconclusive (no result: NS1 function inh)
COc1cc(Br)cc(/C=C/c2ccc3cccc(O)c3n2)c1OC	Pf growth 48h inconclusive
O=C(NCCc1c[nH]c2ccccc12)OCCSS(=O)(=O)O	Pf growth 96h 12µM
Cc1ccc(C(=O)N/C(=C/C=C\c2ccccc2)C(=O)NCc2ccco2)cc1	NS1 function inh inconclusive, Cycloheximide cs 17.3
COc1cccc(OC)c1OCCCCN1CCCCC1	Pf growth 96h 13µM, Pf growth 48h inconclusive
CC(C)(C)c1nnc(NC(=O)c2cccs2)s1	Cycloheximide cs 71, Shiga toxin inh 75
COc1ccccc1/C=N/NC1=NCCCCC1	none
Cc1nnsc1SCCNC(=O)c1c(F)cccc1F	none
COC(=O)c1nc2cc3c(cc2c(C)c1C(=O)OC)OCO3	none
CC1CCN(S(=O)(=O)c2cccc(C(=O)N(C)C3(C)CCS(=O)(=O)C3)c2)CC1 (configuration not stated)	none
CCc1ccc(-n2nc3cc(C)c(N)cc3n2)cc1	Pf growth 96h 13µM, NS1 function inh inconclusive, Cycloheximide cs 57, Shiga toxin inh 142
COc1ccc(OCC(=O)Nc2ccc(NC(=O)c3ccco3)cc2)cc1	Cycloheximide cs 24.3, Shiga toxin inh 78.1 (no result: Pf growth 96h)
O=[N+]([O-])c1cccc(C2NCC(c3ccccc3Cl)c3c2[nH]c2ccccc32)c1 (configuration not stated)	Pf growth 96h 13.1µM (no result: NS1 function inh)
Cc1cccc([C@@H]2[C@@H]3C(=O)N(Cc4ccccc4)C(=O)[C@@H]3[C@]3(Cc4ccccc4)C(=O)N(c4ccc(C(F)(F)F)cc4)C(=O)N23)c1	Pf growth 96h 8.28µM, Pf growth 48h 8.28µM (no result: NS1 function inh, Cycloheximide cs, Shiga toxin inh)
COC(=O)C1=C(C)NC(C)=C(C(=O)OC)C1c1cc2cc(C)ccc2[nH]c1=O	none
Cc1cc(C)nc(N/N=C/c2c[nH]c3ccccc23)n1	Cycloheximide cs 20.1 (no result: NS1 function inh)
CC(CCC(=O)O)C1CC[C@H]2C3CCC4CC(=O)CCC4(C)[C@H]3CC(=O)C12C (some centres not stated)	Pf growth 96h inconclusive (no result: Pf growth 48h)
Cc1c(C(=O)N2CCC(Cc3ccccc3)CC2)cccc1[N+](=O)[O-]	none
CC(C)=NNC(=O)C1=NNC(=O)C1	Pf growth 48h inconclusive
Cc1ccc2nc(-c3ccc(NC(=O)CN4C(=O)c5ccccc5C4=O)cc3)sc2c1	Cycloheximide cs 75, Shiga toxin inh 108
CCc1nnc(NC(=O)COc2ccc([N+](=O)[O-])cc2)s1	none (no result: NS1 function inh)
CCCc1cc(F)c(S(=O)(=O)N2CCN(S(=O)(=O)c3ccc4c(c3)OCCO4)CC2)cc1F	none (no result: Pf growth 96h, NS1 function inh, Pf growth 48h)
c1ccc2c(c1)Sc1ccccc1N2CCN1CCCC1	Pf growth 96h 15µM, Pf growth 48h 17µM (no result: NS1 function inh, Cycloheximide cs, Shiga toxin inh)
COc1ccccc1/C=N/Nc1nc(C)cc(C)n1	Cycloheximide cs 34.2, Shiga toxin inh 89.2
COc1cc(/C=C2\CCc3ccccc3C2=O)cc(OC)c1OC	Cycloheximide cs 18, Shiga toxin inh 32
COc1ccccc1N(CN1CCCC1=O)C(=O)c1c(F)cccc1Cl	Pf growth 48h inconclusive
Cc1cc(C)c(N(Cc2ccccc2)S(=O)(=O)c2ccc(OCCNC(=O)c3cc4ccccc4o3)cc2)c(C(=O)NO)c1	none (no result: Pf growth 96h, NS1 function inh, Pf growth 48h)
CCCCc1nc2cc(C(=O)N3CCCC3)ccc2o1	Cycloheximide cs 30.7, Shiga toxin inh 67.5
Cc1c(NC(=O)CS(=O)(=O)c2ccccc2)c(=O)n(-c2ccccc2)n1C	none
O=C(Nc1ccccc1C(=O)Nc1nnc(C(F)(F)F)s1)c1ccccc1	Pf growth 96h 2.6µM, Pf growth 48h 1.2µM
Cc1cccc(C(=O)OCC(=O)NCCNC(=O)COC(=O)c2cccc(C)c2C)c1C	Pf growth 96h inconclusive
CN1C(=O)S/C(=C\c2ccccc2OCc2ccc(C(=O)O)cc2)C1=O	Pf growth 96h inconclusive (no result: NS1 function inh)
CN(CCCC[C@H](CNCc1ccc(-c2ccccc2)cc1)N1C[C@H](c2ccccc2)N(CCc2ccc(Cl)c(Cl)c2)C(=O)C1=O)Cc1ccc(-c2ccccc2)cc1	Pf growth 96h 3.7µM, Pf growth 48h inconclusive
CC1CCN(S(=O)(=O)c2ccc3c(c2)CC(C)N3C(=O)C2CCC2)CC1 (configuration not stated)	none
N#Cc1cc2c(=O)n3ccccc3nc2n(Cc2ccco2)c1=NC(=O)c1ccco1	Pf growth 96h 11.7µM, Pf growth 48h inconclusive

Assay outcomes: PubChem, National Center for Advancing Translational Sciences (NCATS)
